Source: PubChem BioAssay
Sampled rows, rich in hits. Any-hit rate of the full collection: about 3.4%.
Shn3 3UTR inh: reduction of Shn3 3'UTR firefly luciferase signal, primary screen, Schnurri-3 inhibitor project, cell-based, Clone20 osteoblasts, set 2; Clone20 osteoblast Shn3 3'UTR firefly luciferase, 24 h; inhibition, % at 12.5 µM; actives 0.52% (n = 360,000);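 active = mean inhibition of at least 75% with every replicate also reaching 75%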;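 note: 0% = median of neutral control wells and 100% = pilot-screen positive control compound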
TROY signal inh: inhibitors of TROY-driven NF-kB signaling, primary screen, Q293 LMP1-TROYcd cells, NF-kB luciferase, uHTS; Q293 LMP1-TROYcd NF-kB luciferase reporter, 4 h; inhibition, % at 10 µM; actives 0.98% (n = 360,000); AID 1347056, 2019;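 active = compounds whose plate-normalised and pattern-corrected inhibition of the luciferase reporter signal at the single screening dose is 50% or more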
HIF-2a block: HIF-2a reporter inhibitors, primary screen, luminescence, 786-0 RCC cells; inhibition, % at 18.8 µM; 786-0 RCC cells HIF-2a reporter, luciferase luminescence, overnight; actives 0.72% (n = 360,000);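 active = inhibition of the luminescence signal of 40% or more relative to plate controls, in a single-dose primary screen at 18.75 µM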
TWEAK-Fn14 inh: inhibitors of TWEAK-Fn14 signaling, primary screen, luciferase reporter cells, uHTS | TWEAK-stimulated Fn14 reporter cells, luciferase luminescence, 8 h | inhibition, % at 10 µM | actives 2% (n = 360,000) | AID 1159606, 2016; in the data active = inhibition above about 50%
TRPM1 prom inh: inhibitors of MITF-dependent TRPM1 promoter reporter, primary screen, cell-based, SK-MEL-5, single point, luciferase. SK-MEL-5 TRPM1 promoter luciferase, 24 h. inhibition, % at 12.5 µM. actives 0.83% (n = 330,000);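 active = mean inhibition across replicates of 60% or more, whatever share of single replicates reaches that level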
EBV LMP1 NFkB: EBV LMP1-driven NF-kappaB luciferase reporter inhibitors, primary screen, cell-based, luminescence, single point. LMP1-induced NF-kappaB luciferase reporter cells. inhibition, % at 12.5 µM. actives 0.69% (n = 350,000). AID 504558, 2011; in the data active = inhibition above about 41%;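 note: 0% = neutral control wells and 100% = reference inhibitor control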
An asterisk follows results filed as active.

For CCCCc1ccc(S(=O)(=O)NC(=O)C2(C)CCN2C(=O)C/C=C/c2ccccc2)cc1 (stereo unspecified) the results were Shn3 3UTR inh 3.2, TROY signal inh 5.3, HIF-2a block 15.5 and TWEAK-Fn14 inh -14.4.
Screening Cc1ccc(NC(=O)Nc2nnc(-c3ccncc3)s2)cc1C returned Shn3 3UTR inh -10.5, TROY signal inh 36.3, HIF-2a block -152.0, TWEAK-Fn14 inh 81.6*, TRPM1 prom inh -8.0 and EBV LMP1 NFkB 15.2.
For O=C(O)c1ccc(NC(=S)NC(=O)c2ccc3ccccc3c2)cc1 the results were Shn3 3UTR inh -13.6, TROY signal inh -44.5, HIF-2a block -142.4, TWEAK-Fn14 inh -2.8, TRPM1 prom inh -3.1 and EBV LMP1 NFkB -19.3.
O=C(CCCN1C(=O)/C(=C/c2cccs2)SC1=S)NNC(=O)c1ccncc1 was read as Shn3 3UTR inh -1.1, TROY signal inh -24.9, HIF-2a block 11.6, TWEAK-Fn14 inh 5.1, TRPM1 prom inh -0.5 and EBV LMP1 NFkB 13.9.
Screening COc1ccc(C(O)c2nc(-c3cncnc3)cs2)cc1 (stereo unspecified) returned Shn3 3UTR inh -20.6, TROY signal inh -15.3, HIF-2a block 12.5 and TWEAK-Fn14 inh 8.1.
Screening CC1CCc2c(sc(NC(=O)c3nc4ncccn4n3)c2C#N)C1 (stereo unspecified) returned Shn3 3UTR inh -41.0, TROY signal inh -51.3, HIF-2a block -104.9, TWEAK-Fn14 inh 28.0, TRPM1 prom inh -56.1 and EBV LMP1 NFkB -9.1.
For O=C1c2cc(O)c(O)cc2OC(c2ccc(O)c(O)c2)C1O (stereo unspecified) the results were Shn3 3UTR inh -10.8, TROY signal inh -7.3, HIF-2a block 8.9, TWEAK-Fn14 inh 14.6, TRPM1 prom inh -5.1 and EBV LMP1 NFkB -5.7.
CC(=O)NC(=S)Nc1sc2c(c1C#N)CCCCC2 was read as Shn3 3UTR inh -21.4, TROY signal inh 58.6*, HIF-2a block -86.3, TWEAK-Fn14 inh 67.3*, TRPM1 prom inh -50.2 and EBV LMP1 NFkB -8.1.
`N#Cc1ccc(NC(=O)Nc2ccc(Oc3ccc(NC(=O)Nc4ccc(C#N)cc4)cc3)cc2)cc1` gave Shn3 3UTR inh 91.3*, TROY signal inh 61.8*, HIF-2a block -36.1, TWEAK-Fn14 inh 105.3*, TRPM1 prom inh inconclusive and EBV LMP1 NFkB 14.9.
`COc1ccc(-c2cc(N)n(CCC#N)n2)c(OC)c1` gave Shn3 3UTR inh -0.2, TROY signal inh 17.2, HIF-2a block 4.6, TWEAK-Fn14 inh -1.2, TRPM1 prom inh 10.2 and EBV LMP1 NFkB -8.3.
For CSCC[C@H](NC(=O)OC(C)(C)C)C(=O)N1CCC(C(=O)NCC(=O)Nc2ccc(C)cc2)CC1 the results were Shn3 3UTR inh 12.7, TROY signal inh -17.3, HIF-2a block 3.9, TWEAK-Fn14 inh -10.9, TRPM1 prom inh -7.1 and EBV LMP1 NFkB -9.9.
CSc1ccccc1NC(=O)c1ccc([N+](=O)[O-])cc1 was read as Shn3 3UTR inh -26.3, TROY signal inh -7.4, HIF-2a block -47.7, TWEAK-Fn14 inh -9.9, TRPM1 prom inh -13.9 and EBV LMP1 NFkB 0.8.
Screening Cc1cc(N)ccc1NC(=O)c1ccccc1 returned Shn3 3UTR inh -1.8, TROY signal inh 7.1, HIF-2a block 13.7, TWEAK-Fn14 inh -16.4, TRPM1 prom inh -0.2 and EBV LMP1 NFkB -3.2.
`CCCc1[nH]c2ccc(C#N)cc2c1CCC` gave Shn3 3UTR inh -1.7, TROY signal inh 53.5*, HIF-2a block -4.1, TWEAK-Fn14 inh 39.0, TRPM1 prom inh -1.9 and EBV LMP1 NFkB -6.4.
Screening CC(C)(C)c1ccc(-n2ncc3c2CCCC3NC(=O)CCN2CCCC2=O)cc1 (stereo unspecified) returned Shn3 3UTR inh 88.0*, TROY signal inh 17.7, HIF-2a block -9.7, TWEAK-Fn14 inh 19.2, TRPM1 prom inh 32.3 and EBV LMP1 NFkB 22.0.
CC(C)COc1ccc(-c2nn(-c3ccccc3)cc2/C=C2/SC(=S)N(CC(=O)O)C2=O)cc1 was read as Shn3 3UTR inh 1.4, TROY signal inh 87.7*, HIF-2a block 16.7, TWEAK-Fn14 inh -14.9, TRPM1 prom inh 12.2 and EBV LMP1 NFkB 5.1.
For COCC(=O)N(C)c1nnc(-c2ccccn2)s1 the results were Shn3 3UTR inh -20.9, TROY signal inh -36.3, HIF-2a block -76.5, TWEAK-Fn14 inh 0.4, TRPM1 prom inh -8.2 and EBV LMP1 NFkB 50.4*.
Screening O=C(CSCC(=O)N1CCCc2ccccc21)Nc1nc(-c2ccccc2)cs1 returned Shn3 3UTR inh -16.8, TROY signal inh 45.0, HIF-2a block -57.9, TWEAK-Fn14 inh 52.2*, TRPM1 prom inh -5.6 and EBV LMP1 NFkB 2.7.
`CCN1CCN(CCCNC(=O)c2ccc(/C=C3/Oc4ccccc4N(Cc4cccc(C)c4)C3=O)cc2)CC1` gave Shn3 3UTR inh 3.0, TROY signal inh 9.3, HIF-2a block 4.0, TWEAK-Fn14 inh -124.2, TRPM1 prom inh 75.6* and EBV LMP1 NFkB -0.9.
Screening COc1ccc(-c2nc(SC(C)C(=O)NC3CC3)n[nH]2)cc1 (stereo unspecified) returned Shn3 3UTR inh 3.5, TROY signal inh -2.6, HIF-2a block -24.1, TWEAK-Fn14 inh -1.2, TRPM1 prom inh -17.1 and EBV LMP1 NFkB 3.2.
`Cn1cnc([N+](=O)[O-])c1Sc1nc(N)nc2c1ncn2C1CC(O)C(CO)O1` (stereo unspecified) gave Shn3 3UTR inh -18.2, TROY signal inh 5.6, HIF-2a block 23.3, TWEAK-Fn14 inh 34.1, TRPM1 prom inh 44.4 and EBV LMP1 NFkB 0.6.
COc1ccc(-c2cc3nc(-c4ccccc4)cc(N4CCC(O)CC4)n3n2)cc1 was read as Shn3 3UTR inh -3.5, TROY signal inh 1.4, HIF-2a block -2.5, TWEAK-Fn14 inh 39.6, TRPM1 prom inh 7.3 and EBV LMP1 NFkB -0.5.
`O=C(CSc1ccc(-c2ccc(Cl)cc2)nn1)Nc1ccc2c(c1)OCCO2` gave Shn3 3UTR inh 8.3, TROY signal inh 62.1*, HIF-2a block -38.8, TWEAK-Fn14 inh 28.5, TRPM1 prom inh 6.8 and EBV LMP1 NFkB -6.9.
COc1ccc2nc(NC(=O)C3CCN(S(=O)(=O)c4cccc5nsnc45)CC3)sc2c1 was read as Shn3 3UTR inh 57.6, TROY signal inh 61.5*, HIF-2a block 18.3, TWEAK-Fn14 inh 97.3*, TRPM1 prom inh 73.9* and EBV LMP1 NFkB 27.8.
`O=C(/C=C/c1ccccc1)NC(NC(=S)Nc1ccc(C(=O)O)cc1)C(Cl)(Cl)Cl` (stereo unspecified) gave Shn3 3UTR inh -0.9, TROY signal inh 0.2, HIF-2a block -4.9, TWEAK-Fn14 inh -2.9, TRPM1 prom inh -14.1 and EBV LMP1 NFkB -1.4.
